About 83,000 compounds went through this panel and 20% of them were active in at least one assay; those are over-represented in the sample as a whole.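 The test compound was applied at a single concentration to cells in 96-well plates for 48 hours, and percent growth was recorded.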 Calls of active or inactive are those of the source.
Tested on: NCI-H522 lung
Test: NCI-60 one-dose screen, 48 h (100 = growth as untreated, 0 = no growth, -100 = all killed)
Conditions: 10 µM unless noted
Protocol: Growth inhibition of the NCI-H522 human Non-Small Cell Lung tumor cell line is measured as a screen for anti-cancer activity. Cells are grown in 96 well plates and exposed to the test compound for 48 hours. Compounds are tested at a single concentration, which is 10^-5 M for most compounds. The reported endpoint is percent growth (GI% or GIPRCNT), where numbers from 0 - 100% represent growth inhibition, and numbers from -100% - 0 represent cell death. For example, a value of 40 represents 60% growth inhibition. A value of 0 means no net growth occurred over the course of the experiment. A value of -40 indicates 40% of cells at the beginning of the experiment died by the end of the experiment. A value of -100 means all cells are dead at the end of the experiment.
NCI-60 Human Tumor Cell Lines Screen was performed using the standard one-dose NCI protocol, which is described in more detail at https://dtp.cancer.gov/discovery_development/nci-60/default.htm.
Compounds with GIPRCNT values below 10 were considered active. Activity score was based on GIPRCNT using the following formula: […]
Score is 0 for GIPRCNT values of 100 or above, 50 for GIPRCNT values of 0, and 100 for GIPRCNT values of -100.

Structure (SMILES)	growth
CC[C@]1(O)C[C@@H]2CN(CCc3c([nH]c4ccccc34)[C@@](C(=O)OC)(c3cc4c(cc3OC)N(C)[C@H]3[C@@](O)(C(=O)OC)[C@H](OC(=O)CCCBr)[C@]5(CC)C=CCN6CC[C@]43[C@@H]65)C2)C1	-27% (active)
COc1ccc(CSc2nnc(SCC(=O)Nc3ccc(Cl)cc3)s2)cc1	67.7% (inactive)
CCOC(=O)c1cc2c(n1Cc1cccc(OC)c1)-c1oncc1CCC2	14.5% (inactive)
CCOc1ccc2nc(C)cc(Nc3ccc(Br)cc3)c2c1	107% (inactive)
O=c1oc2ccc(Cl)cc2c(=O)n1-c1ccc(Cl)cc1F	-20.9% (active)
CSc1nc2c(c(=O)[nH]1)N=C1c3ccccc3C(=O)C1C(c1ccccc1)N2 (stereo not given)	82.2% (inactive)
O=c1oc2ccc(Cl)cc2c(=O)n1-c1ccc(F)cc1F	-23% (active)
O=C(NC1CCCCC1)C(c1cccs1)N(CCc1ccccc1)C(=O)c1ccco1 (stereo not given)	65.2% (inactive)
COc1cc(/C=C2\CN(C)C/C(=C\c3cc(CN4CCOCC4)c(O)c(OC)c3)C2=O)cc(CN2CCOCC2)c1O	41% (inactive)
CC(=O)O[C@@H]1/C=C/C(=O)N[C@@H](C)CCC/C=C/[C@@H]2CCC[C@H]21	37.9% (inactive)
CC(=O)c1ccc(NC(=O)Nc2ccc(S(=O)(=O)Nc3ccc(Cl)nn3)cc2)cc1	96.9% (inactive)
O=c1c(-c2nc3ccccc3[nH]2)cc2ccccc2n1Cc1cn(Cc2ccccc2Cl)nn1	45.1% (inactive)
COC(=O)/C(CCC=C(C)C)=C1\[C@@H](OC(C)=O)C[C@@]2(C)[C@H]1C[C@@H](O)[C@H]1[C@@]3(C)CC[C@H](NCCCNCCCCNCCCN)[C@@H](C)[C@@H]3CC[C@@]12C	93.7% (inactive)
CCCCC1CCc2cccc3c(SCC(=O)N(C)c4ccc(Cl)cc4)cc[n+]1c23 (stereo not given)	97.5% (inactive)
Cc1ccc2cc3c(N)c4c(C)ccc(C)c4nc3nc2c1	-23.9% (active)
CCOC(=O)c1ccc(N=Cc2sc(=O)[nH]c2O)cc1	93.7% (inactive)
O=c1c2cc(F)cc(Cl)c2sc2c(Cl)nc3ccccc3c12	77% (inactive)
O=c1c2cc(F)ccc2sc2c(Nc3ccncc3)nc3ccccc3c12	5.65% (active)
Cc1c(-c2csc(-n3nc(C(F)(F)F)cc3C(F)(F)F)n2)no[n+]1[O-]	87.4% (inactive)
Fc1cccc(COc2ccc(Nc3ncnc4onc(-c5ccccc5)c34)cc2)c1	5.66% (active)

Structure (SMILES)	growth
CC1CCCCN1CCCNC(=O)c1ccc2c(c1)sc1nc(-c3ccc(F)cc3)cn12 (stereo not given)	102% (inactive)
O=C1NC(=S)NC(=O)C1=Cc1cn(Cc2cn(Cc3cccc4ccccc34)nn2)c2ccccc12	97.2% (inactive)
O=c1oc2ccc(Cl)cc2c(=O)n1-c1cc(C(F)(F)F)cc(C(F)(F)F)c1	-14.3% (active)
N#C/C(=C\c1c(-c2ccccc2)[nH]c2ccccc12)C(=O)c1ccccc1	57.1% (inactive)
Cc1c(C(=O)OCCO)cc(-c2ccc(Cl)cc2)n1-c1ccc(Cl)cc1Cl	54.7% (inactive)
CN(O)c1nc(N(C)O)nc(N2CCOCC2)n1	31.4% (inactive)
Nc1ccc(-c2nc3cc(Oc4ccc(Oc5ccc6[nH]c(-c7ccc(N)cc7)nc6c5)cc4)ccc3[nH]2)cc1	73.7% (inactive)
Cn1nc(C(C)(C)C)cc1NC(=O)Cc1ccc(/C=C2\C(=O)Nc3ccccc32)cc1	45% (inactive)
Nc1ccc(C2c3ccccc3Oc3ccccc32)cc1	89.4% (inactive)
O=C(Nc1ccc(Br)cc1F)c1cc(Cl)ccc1O	-8.76% (active)
COc1ccc(/C=C/C(=O)c2ccc3cc(OC)c(OC)cc3c2)cc1OC	31.9% (inactive)
CC(=Nc1ccccc1)C1=C(O)C(Cc2ccc(F)cc2)NC1=O (stereo not given)	-9.06% (active)
O=C(NC1C(O)OC(CO)C(O)C1O)NS(=O)(=O)c1ccc(Cl)cc1 (stereo not given)	100% (inactive)
O=C(N=Nc1c(O)[nH]c2ccccc12)c1oc2ccccc2c1CN1CCN(c2ccccc2)CC1	20.4% (inactive)
CCCCNc1nc(NC(C)(C)C)nc(NC(C)(C)C)n1	52.8% (inactive)
Nc1nc(-c2cnccn2)nn1-c1nc2ccccc2s1	88.4% (inactive)
CCOc1ccc(Nc2ccnc3cc(Cl)ccc23)cc1	-35.4% (active)
Cc1nc(Nc2ccccn2)sc1C(=O)/C=C/c1ccc(Cl)cc1	-39.3% (active)
COc1ccc2c(c1)C=C1CSCC3=Cc4cc(OC)ccc4OC13O2	15.1% (inactive)
O=c1c(-c2nc3ccccc3[nH]2)cc2ccccc2n1Cc1cn(Cc2ccc(N3CCOCC3)cc2)nn1	28% (inactive)

— PubChem BioAssay (NCI)
